{
  "source": "PubChem BioAssay AID652099",
  "about": "(National Center for Advancing Translational Sciences (NCATS), 2013)",
  "note": "The source made the active and inactive calls.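 The calls were made as follows: active = Gaucher patient macrophages show a phagocytic index close to or matching that of healthy macrophages; inactive = the rest.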",
  "data": [
    {"assay": "Extended Characterization of Activators of N370S glucocerebrosidase as a Potential Chaperone Treatment of Gaucher Disease: Phagocytosis Index", "details": "Gaucher iPSC macrophages, phagocytosis of fluorescent E. coli particles", "description": "Glucocerebrosidase (GCase) catalyzes the hydrolysis of beta-glucocerebroside (GC) to glucose and ceramide in lysosomes. Mutations in the glucocerebrosidase gene result in Gaucher disease, an autosomal recessive lysosomal storage disorder. Many of the mutations encountered in patients with Gaucher disease are missense alterations that may cause misfolding, decreased stability and/or mistrafficking of this lysosomal protein. […] These inhibitors include iminosugar analogs and other inhibitors that were discovered as part of previous work. However, the enhancement of enzyme activity by the chaperone action of an enzyme inhibitor must be balanced against the direct inhibition of the enzyme. […] In this extended characterization of our probe, we have further characterized the activity of probes in relevant models of Gaucher disease. This assay examine phagocytosis in patient-derived macrophages following compound incubation. NIH Chemical Genomics Center [NCGC] NIH Molecular Libraries Probe Production Centers Network [MLPCN] MLPCN Grant: MH086442 Assay Submitter (PI): Ellen Sidransky, NHGRI\nHMacs and iMacs, plated in black 96-well clear bottom plates, were treated, washed and incubated for 2 hrs with 100 µl of fluorescein-labeled E. coli BioParticles (Vybrant Phagocytosis Assay, Invitrogen).", "values": [
      {"molecule": "C#Cc1ccc(NC(=O)c2cnn3c(C)cc(C)nc23)cc1", "outcome": "active; similar to control"}
    ]}
  ]
}
